SW480 rerep: induces DNA re-replication in SW480 colon adenocarcinoma cells; SW480 DNA re-replication, Hoechst DNA content imaging, 48 h; Potency, µM (doses to about 46.1 µM), without a hit: at the top dose re-replication activation, hits mostly activators; AID 624297; 340,000 tested, 1.8% active; further: potency means the concentration at half of the fitted maximal effect; % of control where 0% means no effect; nearly all actives have a fitted effect of over 55% in size
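Image-based read-out: total Hoechst fluorescence of nuclei (405 nm excitation, 500-530 nm emission), with hits raising the fraction of high-intensity nuclei. SW480 colon cells incubated 48 hr with compounds at 37 C.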
KB-3-1 tox: KB-3-1 parental cell cytotoxicity; KB-3-1 viability, CellTiter-Glo ATP luminescence, 72 h; Potency, µM (series often up to 46.1 µM), most hits filed as cytotoxic; 400,000 tested, 1.4% active; AID 1347075; further: potency means the concentration at half of the fitted maximal effect; on the % scale 0 is the no-effect control and ±100 the full control effect; nearly all actives have a fitted effect of over 60% in size
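Here the drug-naive KB-3-1 line serves as comparator for MDR sub-line selectivity; cells received compound titrations, 72 h at 37 °C, then CellTiter-Glo readout.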
KB-V1 cytotox: KB-V1 MDR subline cytotoxicity | 400,000 tested, 3.4% active | AID 1347076 | Potency, µM (titrated, usually from 46.1 µM), hits mostly cytotoxic | KB-V1 MDR cells viability, CellTiter-Glo, 72 h; further: potency means the concentration at half of the fitted maximal effect; on the % scale 0 is the no-effect control and ±100 the full control effect; nearly all actives have a fitted effect of over 60% in size
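Following 72 h at 37 degrees C with compound, KB-V1 cell viability was read by CellTiter-Glo luminescence, medium being phenol-red-free DMEM plus 10% FBS; concentration-response parameters came from normalized, curve-fitted qHTS data.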
hERG WT inh: inhibitors of human wildtype KCNH2 potassium channel; Q12809; activity change, % at 1.84 µM; U2OS, BacMam KCNH2, thallium flux FluxOr; stronger effect = lower value; 340,000 tested, 0.37% active;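 active means maximum activity change below -70%; inconclusive means maximum activity change between -70% and -50%; inactive means maximum activity change above -50%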; further: on the % scale 0 is the no-effect control and ±100 the full control effect
Target sequence (Q12809 whole entry, looked up): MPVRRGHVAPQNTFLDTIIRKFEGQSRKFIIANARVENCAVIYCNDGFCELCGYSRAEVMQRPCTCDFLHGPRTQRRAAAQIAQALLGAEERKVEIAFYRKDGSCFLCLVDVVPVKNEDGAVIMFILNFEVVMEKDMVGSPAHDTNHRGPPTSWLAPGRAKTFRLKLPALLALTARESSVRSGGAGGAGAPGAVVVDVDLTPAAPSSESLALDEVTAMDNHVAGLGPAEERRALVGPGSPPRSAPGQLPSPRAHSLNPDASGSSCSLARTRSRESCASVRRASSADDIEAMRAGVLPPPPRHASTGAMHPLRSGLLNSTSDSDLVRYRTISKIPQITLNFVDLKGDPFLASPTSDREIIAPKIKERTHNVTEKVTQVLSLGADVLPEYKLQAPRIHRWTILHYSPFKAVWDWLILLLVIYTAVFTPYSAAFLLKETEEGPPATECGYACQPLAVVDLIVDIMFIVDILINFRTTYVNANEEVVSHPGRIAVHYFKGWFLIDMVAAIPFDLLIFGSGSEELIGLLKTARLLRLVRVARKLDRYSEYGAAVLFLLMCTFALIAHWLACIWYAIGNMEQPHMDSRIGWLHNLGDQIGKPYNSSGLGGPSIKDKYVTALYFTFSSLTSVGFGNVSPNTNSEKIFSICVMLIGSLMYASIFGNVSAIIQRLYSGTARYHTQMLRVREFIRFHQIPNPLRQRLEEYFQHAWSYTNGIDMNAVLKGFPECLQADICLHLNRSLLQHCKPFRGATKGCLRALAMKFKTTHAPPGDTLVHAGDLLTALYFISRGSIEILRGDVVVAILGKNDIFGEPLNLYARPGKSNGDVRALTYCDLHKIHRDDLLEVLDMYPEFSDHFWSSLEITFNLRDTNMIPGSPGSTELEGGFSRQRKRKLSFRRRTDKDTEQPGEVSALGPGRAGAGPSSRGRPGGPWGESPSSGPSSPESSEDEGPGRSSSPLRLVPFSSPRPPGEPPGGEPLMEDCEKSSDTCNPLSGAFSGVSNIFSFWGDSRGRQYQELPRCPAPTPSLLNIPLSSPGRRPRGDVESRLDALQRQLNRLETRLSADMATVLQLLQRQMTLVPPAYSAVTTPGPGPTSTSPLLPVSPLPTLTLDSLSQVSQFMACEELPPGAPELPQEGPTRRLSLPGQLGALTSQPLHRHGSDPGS
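U2OS cells were transduced with wild-type KCNH2 virus (2.03 x 10^8 / mL) for 4 h at room temperature, then cultured overnight at 37 C. Thallium flux was read with FluxOr dye. Rate constants were normalized to DMSO controls.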
MCF10A rerep: DNA re-replication induction in MCF 10a cells | MCF 10A DNA re-replication, Hoechst nuclear intensity, 48 h | Potency, µM (series often up to 46.1 µM), for the others: top-dose activity, positive = re-replication, hits mostly activators | 350,000 tested, 2.9% active | AID 624296; further: potency means the concentration at half of the fitted maximal effect; % of control where 0% means no effect; nearly all actives have a fitted effect of over 50% in size
KCNH2 3.1 block: blocks the human KCNH2 3.1 channel isoform | activity change, % (tested at about 1.8 µM) | 340,000 tested, 0.95% active | U2OS KCNH2 3.1, thallium flux FluxOr; stronger effect = lower value;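 active means maximum activity change below -70%; inconclusive means maximum activity change from -70% to -50%; inactive means maximum activity change above -50%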;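 further: thallium influx rate constant from kinetic fluorescence after stimulation buffer; on the % scale 0 is the no-effect control and ±100 the full control effect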
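U2OS cells transduced with KCNH2 3.1 mutant virus (1.77 x 10^8 /mL, 4 h), plated overnight at 37 C, loaded 45 min with FluxOr dye plus Red40 quencher. Thallium flux rate constant from kinetic reads after stimulation buffer, normalised to controls.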
* = called active by the depositor; i = inactive; ? = inconclusive; / = no result shown; ! = a repeat was not active. Only some compounds are listed: those with a hit (about 7.6% of all), similar ones and a draw of the others. Unless noted, the call rests on the fitted dose curve; in most records, active means well fitted curve in the direction sought with a large enough effect; inconclusive means small, poorly fitted or top-dose-only effect, or another doubt; inactive means no such curve, though single readings can be large; an effect the other way counts as inactive or inconclusive.

SMILES	SW480 rerep	KB-3-1 tox	KB-V1 cytotox	hERG WT inh	MCF10A rerep	KCNH2 3.1 block
COc1ccccc1CNc1nc(NCc2cccc(OC)c2OC)c2sccc2n1	/	i	21µM*	/	/	/
CC1(C)OC(=O)C2(Cc3ccc(Cl)cc3N3CCCC32)C(=O)O1 (stereo unspecified)	/	i	i	/	/	/
COc1ccc(/C=C/C(=O)c2ccc(OC)cc2OC)cc1	21µM*	?	?	1	24µM*	3
COc1ccccc1CCn1cnc(Cc2ccccc2)c1C(C)C	/	?	13µM*	/	/	/
O=C1C=C(NCC2CCCO2)C2(CCCCC2)O1 (stereo unspecified)	-5%	i	i	-13	-1%	-79*
CC(C)CC(=O)NC(c1ccccc1)c1c(O)ccc2ccccc12 (stereo unspecified)	-4%	i	i	-25	0%	3
CC(C)CCc1noc(CN(C)CCC2CCOCC2)n1	-2%	i	i	-11	-6%	-12
COc1cc(NC(=O)c2cc(-c3ccccc3Cl)on2)cc(OC)c1OC	?	6.5µM*	?	-6	21µM*	4
COc1cc(Nc2nc3ccccc3nc2NS(=O)(=O)c2ccc([N+](=O)[O-])cc2)cc(OC)c1OC	?	i	?	6	22%	-33
CN1C(=O)C(O)(C2COC(C)(C)CC2=O)c2cc(Br)ccc21 (stereo unspecified)	?	21µM*	?	2	?	3
CCCCC(=O)Nc1cccc(NC(=O)c2ccc3c(c2)OCO3)c1	-4%	i	13µM*	-6	1%	5
O=C(COC(=O)CCSc1ccc(Cl)cc1)NCc1ccco1	0%	i	i	-10	-1%	14
Cc1cc(Cl)n2c(nc3cc(F)c(F)cc32)c1C#N	6.5µM*	7.3µM*	5.8µM*	-3	?	2
O=C(NCCc1ccccc1Cl)c1sc2ncccc2c1-n1cccc1	/	i	i	/	/	/
COc1ccc(C(=O)O/N=C/c2c(C(F)(F)F)nn(C)c2SCc2ccccc2Cl)cc1	?	7.3µM*	?	-3	?	-16
O=C(Nc1c2c(nn1-c1ccc(F)cc1)CS(=O)(=O)C2)C1CCCC1	-3%	i	i	3	1%	-21
COCCNC(=O)c1cc(-c2cccs2)on1	1%	21µM*	21µM*	11	-6%	-4
N#Cc1c(N)[nH]c2ccc(Sc3ccccc3)cc12	4.1µM*	2.3µM*	3.3µM*	8	0.92µM*	/
COc1cccc(-c2ccc3c(c2)C2CC3CCN2C(=O)c2ccc(Cl)cc2)c1 (stereo unspecified)	19%	i	i	-5	-35%	/
COc1ccccc1N1CCN(Cc2nc(N)nc(Nc3ccc(C)c(Cl)c3)n2)CC1	-2%	i	?	-7	?	-106*
CCNC(=O)c1c(O)c2ccccc2[nH]c1=O	10%	i	i	-13	6.5µM*	-5
NC(=O)C1CCN(c2nccc(-c3ccc4c(c3)OCCO4)n2)CC1	/	9.2µM*	?	/	/	/
CN(C)c1ccc(/C=C2\CCc3cc(N)ccc32)cc1	/	i	i	/	/	/
Cc1cccc(C)c1NC(=O)CN1CCN(C/C=C/c2ccccc2)CC1	/	i	i	/	/	/
CCOc1ccc(S(=O)(=O)Nc2cc(S(=O)(=O)N(CC)CC)ccc2N2CCCC2)cc1	?	?	2.6µM*	1	-55%	-20
SMILES	SW480 rerep	KB-3-1 tox	KB-V1 cytotox	hERG WT inh	MCF10A rerep	KCNH2 3.1 block
CSC1=NC2(CCN(C(=O)NC3CCCCC3)CC2)N=C1c1ccc(C)c(C)c1	/	i	i	/	/	/
COc1ccccc1N1CCN(S(=O)(=O)c2ccc3nc(-c4ccccc4)[nH]c3c2)CC1	-4%	i	?	-10	26µM*!	-3
N#Cc1c(N)nc(SCc2ccccn2)c(C#N)c1-c1cccs1	-2%	?	2.9µM*	-1	1%	-9
CCCNc1nc(Cl)nc(NC(C)(C)C)n1	-2%	i	i	15	-6%	12
CC1=NN(c2ccc(C(=O)OC(C)C)cc2)C(=O)/C1=C\C=C\c1ccco1	?	i	i	-202*	?	-194*
O=C(NCCCN1CCN(c2ccccc2)CC1)c1nnc(Cc2ccc(F)cc2)o1	/	i	i	/	/	/
CC(=O)c1c(C)nn(CC(O)COc2ccc3c(c2)CCC3)c1C (stereo unspecified)	7%	i	10µM*	13	-2%	3
CC(C)C(=O)N[C@H]1CCC2C3CC=C4C[C@@H](O)CC[C@]4(C)C3CC[C@@]21C (stereo partly specified)	-5%	i	i	-4	8%	-16
CCN(CC)c1ccc2c(C)c(Cl)c(=O)oc2c1	?	i	i	-6	4.1µM*	-10
CCN(CC)CCn1c2ccccc2c2cnc(N=CN(C)C)c(C#N)c21	5%	?	?	3	21µM*	3
O=C(NCCc1ccccc1)c1cc(S(=O)(=O)N2CCOCC2)ccc1F	2%	i	i	4	16%	-3
Cc1ccccc1OCC(=O)Nc1ccc(N2CCN(C(=O)c3ccco3)CC2)cc1	-2%	?	7.3µM*	9	0%	8
COc1ccc(-c2cnc3c(NC(C)=O)cc(-c4ccsc4)cn23)cc1OC	/	i	?	/	/	/
CCn1cc(C2=NCCO2)c2ccccc21	-10%	i	i	5	2%	7
Cc1ccc(/C=C2/Sc3ccc(C(=O)N4CCN(c5ccccn5)CC4)cc3NC2=O)cc1	20%	i	i	40	8.2µM*	0
O=C(CO/N=C/c1ccc(OC(F)F)cc1)NCc1cccs1	-8%	i	?	-16	2%	-80*
